Compound activity: PubChem, National Center for Advancing Translational Sciences (NCATS)
HCMV antiviral: qHTS Assay for inhibitors of the human cytomegalovirus (HCMV); HFF cells, HCMV-luciferase reporter, 72 h; active compounds read low; activity change, negative = inhibition, % at 57.5 µM; actives 4.5% (n = 410,000); AID 1259415, 2018; in the data active = activity change below about -60%; inconclusive = no clear call, values can overlap the other calls; inactive = above about -39%
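Steps: HFFs plated, 16 h 37C; compounds added; HCMV-luciferase added to MOI 1 PFU/cell; 72 h 37C; OneGlo reagent, 5 min room temperature; luminescence read, normalized to controls.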
HCV inhibitor: qHTS Assay for Inhibitors of Hepatitis C Virus (HCV); Huh7.5.1 HCVcc-Cre infection, luciferase reporter, 44 h; Potency, µM (top dose mostly 41.8 µM), for the others: at the top dose activity change, negative = inhibition, actives largely listed as inhibitors; actives 3.4% (n = 340,000); active = well fitted inhibition curve with a large enough effect; inconclusive = small, poorly fitted or top-dose-only effect, or another doubt; inactive = no such curve, though single readings can be large or run the other way; also: potency is read from the fitted curve at half-maximal effect
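1,000 cells/well; 4 h culture; + compound; + HCVcc-Cre (~0.5 moi); 44 h; luciferase substrate, RT 15 min; read 15 sec.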
VACV Venus inh: qHTS for Stage-Specific Inhibitors of Vaccinia Orthopoxvirus: Venus Reporter Primary qHTS; Vaccinia virus Venus reporter expression, fluorescence; Potency, µM (highest dose often 36.5 µM), for inactives: top-dose activity change, negative = inhibition, hits mostly inhibitors; actives 0.46% (n = 330,000); calls by dose curve; tested in A549 cells; also: potency is read from the fitted curve at half-maximal effect; nearly all actives have a fitted effect of over 30% in size
VACV mCherry inh: qHTS for Stage-Specific Inhibitors of Vaccinia Orthopoxvirus: mCherry Reporter Primary qHTS | actives 0.63% (n = 310,000) | AID 720579, 2013 | Vaccinia virus mCherry reporter infection, fluorescence | Potency, µM (top dose mostly 36.5 µM), for inactives: top-dose activity change, negative = inhibition, hits mostly inhibitors; calls by dose curve; tested in A549 cells; also: potency is read from the fitted curve at half-maximal effect; nearly all actives have a fitted effect of over 35% in size
MARV entry inh: qHTS for inhibitors of binding or entry into cells for Marburg Virus; Marburg virus pseudotyped entry inhibition, cell reporter; Potency, µM (titrated, usually from 37.8 µM), without a hit: top-dose activity change, negative = inhibition, most hits filed as inhibitors; actives 1.8% (n = 300,000); AID 540276, 2011; calls by dose curve; tested in HEK293 cells; also: potency is read from the fitted curve at half-maximal effect
LASV entry inh: qHTS for Inhibitors of binding or entry into cells for Lassa Virus | Lassa virus pseudotype entry inhibition, cell reporter | Potency, µM (series often up to 37.9 µM), for inactives: at the top dose activity change, negative = inhibition, most hits filed as inhibitors | actives 1.2% (n = 300,000); calls by dose curve; tested in HEK293 cells; also: potency is read from the fitted curve at half-maximal effect; nearly all actives have a fitted effect of over 50% in size
* marks the source's active call; other numbers are inactive results; i = inactive; ? = inconclusive; . = no result given; [ ] = remark or other dose. This is a sample that favours compounds with a hit; in the whole collection about 7.8% have one here. % is scaled to controls: 0 for no effect and ±100 for the full control effect.

SMILES	HCMV antiviral	HCV inhibitor	VACV Venus inh	VACV mCherry inh	MARV entry inh	LASV entry inh
Cc1ccc(-n2ncc(C(=O)NCc3ccco3)c2C2CCN(C(=O)OC(C)(C)C)CC2)cc1C	0.0	.	-18.6%	-24.6%	.	?
CCOc1ccc(NC(=O)Cc2ccc(-n3c(C)nc4cccnc43)cc2)cc1	?	.	-7.3%	-11.1%	.	2.3%[46.1 µM]
CCOC(=O)C(C(C)=O)C(c1ccc(OC)cc1)C(C(C)=O)C(=O)OCC (stereo not given)	10.8	0.8%	-11.3%	.	-4.7%	17.1%
CC[Se]CC[C@@H](N)C(=O)O	.	.	.	.	-8.1%	.
CCOC(=O)Nc1ccc2c(CN(C)Cc3ccc(F)cc3)cc(=O)oc2c1	-91.8*	-12.5%	11.2%	9.8%	21.0%[46.1 µM]	.
Cn1cnnc1SCC(=O)c1c(N)n(Cc2ccccc2)c(=O)n(C)c1=O	-64.3*	7.9%	-3.7%	-7.1%	-10.4%[46.1 µM]	0.3%
CC(C)(O)CCc1c(-c2ccc(O)cc2O)oc2c3c(cc(O)c2c1=O)OC(C)(C)C=C3	-10.7	12.6µM*	-9.6%	-27.3%	.	.
COc1cccc(C(=O)N2CCc3c([nH]c4ccccc34)C2c2ccc(SC)cc2)c1 (stereo not given)	-63.8*	.	-7.0%	-15.7%	.	?
Cc1ncc2c(c1CNC(=O)c1ccccc1F)CCN(C(=O)c1csc(-c3cccs3)n1)C2	.	.	-12.0%	-20.8%	.	.
Nc1cccc2nsnc12	24.2	-16.7%	-15.3%	i	?	-21.7%
CC(=O)Nc1ccc(-c2csc(NC(=O)Cc3cccc(F)c3)n2)cc1	-2.5	7.94µM*	-21.8%	?	?	?
C[C@@H]1CN([C@@H](C)CO)C(=O)c2cc(NC(=O)Nc3ccc(F)cc3)ccc2O[C@@H]1CN(C)Cc1ccc(Oc2ccccc2)cc1	10.2	?	10µM*	?	.	.
CCOC(=O)c1ccc(S(=O)(=O)Nc2ccc3cn[nH]c3c2)cc1	-18.5	11.2µM*	.	.	-26.9%	?
O=C(Cn1cnc2ccccc2c1=O)Nc1nnc(C2CC2)s1	-18.2	9.2%	-12.1%	i	?	19.2%
CCC1(O)C(=O)OCc2c1cc1n(c2=O)Cc2cc3c(N)cccc3nc2-1 (stereo not given)	-98.4*	?	?	-26.7%	?	?
CC1CCN(CCNC(=O)c2ccc3c(=O)n(CCc4ccccc4)c(=O)[nH]c3c2)CC1	-0.6	.	.	.	.	.
C[C@@H](O)[C@H]1C(=O)N2C(C(=O)O)=C(SCCN=CN)C[C@H]12	.	.	.	.	20.7%	4.4%
c1ccc(-c2noc(-c3ccccc3-c3ccccc3)n2)cc1	2.9	-0.4%	-10.9%	-22.3%	-21.7%[46.1 µM]	10.1%
CCOc1ccc(CCNC(=O)c2ccc(Cl)c(S(=O)(=O)N3CCOCC3)c2)cc1OCC	-24.6	?	-12.2%	i	?	-21.5%
Cc1c(C)c2ccc(OCC(=O)Nc3ccccn3)c(C)c2oc1=O	-84.5*	5.6%	.	.	.	.
CCc1ccccc1NS(=O)(=O)c1ccc2c(c1)CC(=O)N2	-4.1	.	-4.6%	-6.1%	29.8%[46.1 µM]	4.6%[46.1 µM]
C=CCOc1ccc(C(=O)/C=C2/C(=O)Nc3ccccc32)cc1	-69.5*	-20.3%	-21.8%	-17.9%	?	-19.3%[46.1 µM]
O=C(CCc1ccccc1)NCC1(c2ccccc2)CCCC1	-4.2	12.8%	-23.2%	-3.1%	5.62µM*	?
Cc1ccccc1OC1C(=O)N(Cc2ccc3c(c2)OCO3)C1c1sccc1C (stereo not given)	-70.6*	?	?	-20.4%	?	?
CC(=O)C1=C(C)N(Cc2ccccc2)C(=O)N[C@H]1c1cccc(C(F)(F)F)c1	-69.1*	?	-27.9%	?	12.4%[14.2 µM]	-15.1%
SMILES	HCMV antiviral	HCV inhibitor	VACV Venus inh	VACV mCherry inh	MARV entry inh	LASV entry inh
COc1ccccc1CN1CCC(n2cc(C(=O)N3CCCCC3)nn2)CC1	.	.	-11.1%	-15.1%	.	.
O=c1oc2ccccc2cc1-c1nc(-c2cccs2)no1	16.1	.	-4.8%	-2.7%	.	3.9%[46.1 µM]
O=C(c1ccccc1Br)N(CCc1ccccc1)C(CCc1ccccc1)c1nc2ccccc2[nH]1 (stereo not given)	-6.2	.	.	.	.	.
COc1cc2nc(NC(=O)c3ccc(S(=O)(=O)N4CCc5ccccc54)cc3)sc2cc1OC	-71.8*	.	-17.6%	-26.6%	.	-24.4%[46.1 µM]
CC1(C)CC(=O)c2cc(OCC(=O)NCCCN3CCN(c4ccc(F)cc4)CC3)ccc2O1	?	10µM*	.	.	23.1µM*	?
S=c1[nH]nc(-c2ccccc2)n1Cc1ccccc1	23.2	30.1%	-9.3%	i	7.8%	11.0%
COc1ccc(N2C(=O)CSC23CCCCC3)cc1	-22.3	9.3%	.	.	1.0%	-11.4%
COc1ccc(CNc2nc3ccccc3s2)cc1OC	63.4	11.2µM*	-0.8%	i	?	-20.0%[46.1 µM]
CSC(=N/N=C(\N)c1cnccn1)SC	-36.3	18.7%	-8.4%	i	0.7%	11.0%
CCn1c(=O)c2cc(C(=O)Nc3cc(C)c(Cl)cc3OC)sc2c2ccccc21	-105.6*	.	0.0%	-1.6%	-1.9%[46.1 µM]	17.9%[46.1 µM]
O=C(NNc1ncccc1Cl)c1c(Cl)cccc1Cl	-67.2*	16.2%	-7.5%	i	-0.5%	6.8%
COc1cc(-c2nc3cc(C)ccn3c2NC2CCCCC2)ccc1-c1ccc(C(C)=O)cc1	-94.4*	?	?	-16.7%	.	.
O=C(COc1ccccc1)Nc1c(C(=O)N2CCN(c3ccc(F)cc3)CC2)oc2ccccc12	-106.9*	.	-11.9%	-7.5%	.	-0.4%[46.1 µM]
CC(=O)c1cccc(NC(=O)c2cccc(S(=O)(=O)N3CCOCC3)c2)c1	27.4	-15.0%	-11.5%	-11.1%	5.6%[46.1 µM]	-10.3%
O=C(CSc1nnc(-c2cccs2)n1CC1CCCO1)N1CCCC1 (stereo not given)	-4.9	32.1%	-10.8%	-12.1%	1.4%[46.1 µM]	3.9%
Cc1ccc(-n2nc3c(=O)n(C(C)C(=O)NCc4ccco4)nc(C)c3c2C)cc1 (stereo not given)	-26.1	-0.2%	-17.5%	-20.8%	.	10.0%[46.1 µM]
COc1ccc(OC)c(CN2C[C@H](Sc3ccc(F)cc3)C[C@H]2C(=O)N(C)C)c1	.	.	-10.7%	-18.4%	.	.
CN(C)c1nc(C=C(C#N)C#N)c(Cl)n1-c1ccc(F)cc1	-97.5*	?	?	?	?	?
CCc1c(C(=O)NCCc2ccc(N3CCCCC3)cc2)[nH]c2ccc(Cl)cc12	.	.	.	.	-2.1%	-32.7%
COC(=O)c1sccc1NC(=O)c1cc(-c2cc(C)ccc2C)nc2ccccc12	75.9	-20.5%	-10.1%	i	-29.1%	-1.5%
CCOc1ccccc1C1CC(=O)Oc2c1c(=O)n(C)c1ccccc21 (stereo not given)	-1.2	.	6.2%	-3.9%	?	0.0%[46.1 µM]
O=C(CSc1nc2nn(-c3ccccc3)c(=O)c-2c2n1CCCCC2)c1ccc(OC(F)F)cc1	0.0	7.94µM*	.	.	.	.
C/C(N)=C(/C#N)C(=O)CSc1nnc(SCc2ccc(Cl)cc2)s1	-64.0*	?	?	?	?	?
